Among the test systems are ACVR1; ACVR2A; ACVR2B; ACVRL1; ADCK4; AKT1; AKT2; AKT3; ALK; ANKK1; AURKA; AURKB; AURKC; AXL.
Common to all, as to conditions: concentration: 1 μM, replicates: in singlicate; n = 1
The subject of the next assay is T1, ADCK3.
T1 construct: gene CABC1

In a further assay the test system is T2, AMPK-alpha1.
T2 construct: gene PRKAA1

The next assay relates to T3, AMPK-alpha2.
T3 construct: gene PRKAA2

The next assay has as its system T4, ARK5.
T4 construct: gene NUAK1

The subject of a further assay is T5, ASK1.
T5 construct: gene MAP3K5

Another assay relates to T6, ASK2.
T6 construct: gene MAP3K6

SMILES strings stand for the structures.
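Also: KINOMEscan kinase panel screen.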

For `CCc1ccc(-c2ccc3c(c2)-c2n[nH]cc2S(=O)(=O)N3C)cc1`, the “%Inh” value stood at 0% in the assay on ACVR1; 13% with ACVR2A; 22% in the assay with ACVR2B; 0% in the assay with ACVRL1; 9% in the assay with ADCK3; 0% in the assay with ADCK4. The “%Inh” value in the assay with AKT1 turned out to be 3%; in the assay with AKT2, 0%; in the assay on AKT3, 0%; in the assay on ALK, 0%; in the assay on AMPK-alpha1, 0%; with AMPK-alpha2, 1%. Further, the “%Inh” value is on record as 0% in the assay with ANKK1; 13% in the assay on ARK5; 6% with ASK1; 0% with ASK2; 0% with AURKA; 0% in the assay on AURKB. The “%Inh” value in the assay on AURKC was 11%; with AXL, 51%.
Regarding `Cn1cncc1C(=O)NC1CCN(c2ccnc(Nc3ccc(F)cc3)n2)C1` (stereo not shown) [GSK1379717], the “%Inh” value with ACVR1 was 24%; in the assay on ACVR2A, 24%; with ACVR2B, 2%; in the assay with ACVRL1, 0%; with ADCK3, 2%; in the assay with ADCK4 it was 26%. For the same molecule, the “%Inh” value worked out at 0% in the assay on AKT1; 0% in the assay with AKT2; 0% in the assay with AKT3; 0% in the assay on ALK; 0% with AMPK-alpha1; 12% in the assay on AMPK-alpha2. The “%Inh” value with ANKK1 turned out to be 0%; with ARK5 it was 9%; in the assay with ASK1, 10%; in the assay with ASK2 it was 3%; in the assay on AURKA, 0%; with AURKB, 23%. Also, the “%Inh” value with AURKC is given as 8%; in the assay with AXL, 0%.
As for `O=C(Nc1n[nH]c2cc(-c3ccsc3)ccc12)C1CC1` [SB-732932], the “%Inh” value came out at 28% in the assay with ACVR1; 26% with ACVR2A; 45% in the assay on ACVR2B; 0% in the assay on ACVRL1; 0% in the assay on ADCK3; 0% in the assay on ADCK4. The “%Inh” value turned out to be 0% in the assay with AKT1; 21% with AKT2; 9% in the assay with AKT3; 9% in the assay on ALK; 7% in the assay with AMPK-alpha1; 0% in the assay on AMPK-alpha2. The “%Inh” value with ANKK1 is recorded as 40%; in the assay with ARK5, 0%; in the assay with ASK1 it was 0%; with ASK2 it was 30%; in the assay on AURKA, 13%; with AURKB, 35%. Also, the results for the “%Inh” value with AURKC and in the assay on AXL were 20% and 43%, respectively.
In the case of `COc1cccc(C2=C(Nc3cc(Cl)c(O)c(Cl)c3)C(=O)NC2=O)c1` [SB-390767], the “%Inh” value amounted to 20% in the assay with ACVR1; 0% in the assay with ACVR2A; 2% in the assay with ACVR2B; 19% in the assay with ACVRL1; 1% in the assay with ADCK3; 0% in the assay with ADCK4. Also, the “%Inh” value in the assay with AKT1 is 0%; in the assay with AKT2, 0%; in the assay with AKT3, 0%; in the assay on ALK it was 29%; in the assay on AMPK-alpha1 it was 8%; in the assay with AMPK-alpha2, 0%. In addition, the “%Inh” value in the assay with ANKK1 was found to be 0%; with ARK5, 26%; in the assay on ASK1, 4%; with ASK2, 7%; in the assay on AURKA, 0%; with AURKB, 0%. Moreover, the figures for the “%Inh” value in the assay on AURKC and in the assay with AXL were 8% and 0%, respectively.
`O=C(Nc1n[nH]c2nc(-c3ccco3)c(Br)cc12)C1CCN(Cc2ccccc2)C1.O=C(O)[C@H](O)[C@@H](O)C(=O)O` (stereo not shown) [SB-742034]: the “%Inh” value in the assay on ACVR1 was 0%; with ACVR2A, 21%; in the assay on ACVR2B, 0%; with ACVRL1, 28%; in the assay on ADCK3, 7%; in the assay on ADCK4, 0%. Also, the “%Inh” value with AKT1 is reported as 0%; with AKT2 it was 3%; in the assay with AKT3 it was 3%; in the assay on ALK it was 5%; in the assay with AMPK-alpha1, 9%; in the assay with AMPK-alpha2, 0%. In addition, the “%Inh” value with ANKK1 is 11%; in the assay with ARK5 it was 0%; with ASK1, 13%; in the assay on ASK2, 17%; in the assay with AURKA, 34%; with AURKB it was 17%. Also, the “%Inh” value is 7% in the assay on AURKC and 13% in the assay on AXL.
Turning to `O=C1NC(=O)C(c2ccc(Cl)cc2)=C1Nc1cccc(Cl)c1` [SB-317651], the “%Inh” value stood at 0% in the assay on ACVR1; 0% with ACVR2A; 0% in the assay with ACVR2B; 16% with ACVRL1; 17% with ADCK3; 0% with ADCK4. The “%Inh” value was 0% in the assay with AKT1; 5% in the assay with AKT2; 0% in the assay on AKT3; 0% with ALK; 0% with AMPK-alpha1; 0% in the assay on AMPK-alpha2. Also, the “%Inh” value with ANKK1 was found to be 0%; in the assay with ARK5, 0%; in the assay on ASK1, 3%; in the assay with ASK2, 0%; in the assay with AURKA, 0%; in the assay on AURKB, 35%. Moreover, the “%Inh” value with AURKC turned out to be 0%; in the assay on AXL, 20%.
For `CNc1nc(-c2ccc3c(N)n[nH]c3c2)cc(N2C[C@@H](C(=O)Nc3ccccc3)CC[C@H]2C)n1` [GSK2298859], the “%Inh” value was 0% with ACVR1; 0% in the assay on ACVR2A; 12% with ACVR2B; 0% with ACVRL1; 22% with ADCK3; 26% in the assay on ADCK4. Moreover, the “%Inh” value came to 0% in the assay on AKT1; 2% in the assay on AKT2; 0% in the assay with AKT3; 3% in the assay with ALK; 0% in the assay with AMPK-alpha1; 0% in the assay on AMPK-alpha2. For the same molecule, the “%Inh” value with ANKK1 is given as 1%; in the assay with ARK5, 25%; in the assay on ASK1 it was 0%; with ASK2 it was 12%; in the assay on AURKA it was 12%; in the assay on AURKB it was 16%. Moreover, the “%Inh” value with AURKC was found to be 43%; with AXL it was 8%.
As for `CC(=O)c1cccc(NC(=O)NC2CCN(c3ccnc(Nc4ccc(F)cc4)n3)C2)c1` (stereo not shown) [GSK1379710], the “%Inh” value with ACVR1 is on record as 0%; in the assay on ACVR2A it was 10%; with ACVR2B, 13%; in the assay on ACVRL1, 0%; in the assay with ADCK3 it was 25%; in the assay on ADCK4 it was 41%. Further, the “%Inh” value in the assay with AKT1 came out at 0%; in the assay with AKT2, 2%; with AKT3 it was 0%; with ALK, 25%; with AMPK-alpha1, 0%; with AMPK-alpha2 it was 0%. The “%Inh” value stood at 19% with ANKK1; 31% with ARK5; 20% in the assay on ASK1; 0% in the assay with ASK2; 12% with AURKA; 0% in the assay with AURKB. Moreover, the “%Inh” value with AURKC came to 21%; in the assay with AXL it was 5%.
Consider `CCn1c(-c2c(N)noc2C)nc2cnccc21` [SB-737856], for which the “%Inh” value in the assay on ACVR1 came to 21%; in the assay on ACVR2A, 0%; with ACVR2B, 0%; with ACVRL1, 0%; with ADCK3, 23%; with ADCK4, 24%. The “%Inh” value came out at 0% in the assay with AKT1; 18% in the assay with AKT2; 0% in the assay on AKT3; 35% in the assay on ALK; 4% in the assay on AMPK-alpha1; 0% in the assay on AMPK-alpha2. Further, the “%Inh” value in the assay on ANKK1 came to 0%; in the assay on ARK5, 25%; with ASK1 it was 0%; in the assay with ASK2, 0%; in the assay on AURKA, 0%; with AURKB it was 32%. Moreover, the figures for the “%Inh” value in the assay on AURKC and in the assay on AXL were 4% and 0%, respectively.
In the case of `O=C(Nc1n[nH]c2nc(-c3cccs3)c(Br)cc12)C1CC1` [SB-735297], the “%Inh” value in the assay on ACVR1 was found to be 27%; in the assay on ACVR2A, 0%; in the assay with ACVR2B, 0%; in the assay on ACVRL1, 0%; with ADCK3 it was 0%; in the assay on ADCK4 it was 0%. The “%Inh” value in the assay with AKT1 is listed as 0%; in the assay with AKT2 it was 0%; in the assay on AKT3 it was 0%; in the assay with ALK, 0%; in the assay with AMPK-alpha1, 0%; in the assay on AMPK-alpha2, 8%. Moreover, the “%Inh” value was found to be 9% in the assay with ANKK1; 0% in the assay on ARK5; 2% in the assay with ASK1; 13% in the assay with ASK2; 0% in the assay with AURKA; 31% with AURKB. Besides, the entries for the “%Inh” value in the assay on AURKC and in the assay on AXL were 6% and 28%, respectively.
As to `Cc1nccc(-c2c(-c3ccc(F)cc3)ncn2CCCN2CCOCC2)n1.Cl` [SB-282975], the “%Inh” value in the assay with ACVR1 worked out at 5%; in the assay with ACVR2A it was 53%; in the assay with ACVR2B, 7%; in the assay on ACVRL1, 19%; with ADCK3 it was 37%; with ADCK4 it was 0%. Also, the “%Inh” value with AKT1 was found to be 28%; in the assay on AKT2 it was 0%; in the assay with AKT3, 0%; in the assay on ALK, 9%; in the assay with AMPK-alpha1 it was 0%; in the assay on AMPK-alpha2, 0%. Further, the “%Inh” value was found to be 33% with ANKK1; 0% in the assay on ARK5; 7% in the assay with ASK1; 20% with ASK2; 8% with AURKA; 14% in the assay with AURKB. Moreover, the results for the “%Inh” value in the assay with AURKC and in the assay on AXL were 34% and 0%, respectively.

The values are drawn from article PMC5540273 (PLoS ONE, 2017).
